In PubChem BioAssay AID1159580 (chemical genetic matrix, 2015) one finds normalized growth data, which are given here for 2 compounds.

In all, about 5,500 compounds went through this assay and about 2,000 (36%) were called active. Inconclusive results (about 18%) are left out. The list shows a part of the results. Values without a mark were called inactive. Rule as the data show it: active = normalized growth mostly below about 0.91 (no sharp cut-off); inconclusive = no clear call, values can overlap the other calls; inactive = mostly above about 0.92.

The assay is described as follows: chemical genetic growth profiling, strain panel (AID 1159580).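 Also: tested at 20 µM; growth read once vehicle control cultures reached saturation at 30 °C; 1 = growth at the plate median or of vehicle wells; lower values mean less growth of the strain.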 The settings on record: S. cerevisiae deletion strains, growth OD.
Where [1] appears, read: locus YAL040C, strain CLN3, stronger effect = lower value.
[2] abbreviates: locus YCL061C, strain MRC1 (second series), stronger effect = lower value.
Setting [3] is: locus YDR363W, strain ESC2, stronger effect = lower value.
Where [4] appears, read: locus YER002W, strain NOP16, stronger effect = lower value.
[5] abbreviates: locus YNL175C, strain NOP13, stronger effect = lower value.
The mark [6] stands for this setting: locus YNL197C, strain WHI3, stronger effect = lower value.
[7] abbreviates: locus YNL224C, strain SQS1, stronger effect = lower value.
[8] abbreviates: locus YOR083W, strain WHI5 (second series), stronger effect = lower value.

On to `C[N+]1(C)CCC(OC(=O)C(c2ccccc2)c2ccccc2)CC1`, for which the normalized growth by setting is: under setting [1], 1.08; under setting [2], 0.992; under setting [3], 0.956; under setting [4], 0.999; (locus YMR263W, strain SAP30, stronger effect = lower value) 0.987; (locus YMR307W, strain GAS1, stronger effect = lower value) 0.988. Moreover, the normalized growth was 1.01 (locus YNL153C, strain GIM3, stronger effect = lower value); 1.01 under setting [5]; 1.03 under setting [6]; 1.01 under setting [7]; 0.915 (locus YNL322C, strain KRE1, stronger effect = lower value); 1.02 under setting [8].

On to `C[N+]1(C)CCN(c2ccccc2)CC1`, for which the normalized growth runs as follows: under setting [1], 0.873 (active); under setting [2], 1; under setting [3], 1.04; under setting [4], 0.961; (locus YGR078C, strain PAC10, stronger effect = lower value) 1; (locus YNL128W, strain TEP1, stronger effect = lower value) 0.997. Also, the normalized growth was 0.974 under setting [5]; 0.958 under setting [6]; 1 under setting [7]; 0.979 under setting [8]; 1 (locus YPL241C, strain CIN2, stronger effect = lower value).
